# Reference: paper PMC7862700, “An all-to-all approach to the identification of sequence-specific readers for epigenetic DNA modifications on cytosine”
# Key:
# Assay in all cases: DAPPL (digital affinity profiling via proximity ligation, sequencing); 10 mM Tris-HCl pH 7.5, 50 mM NaCl, 1 mM DTT, 4% glycerol, room temperature, 30 min; GST-TFs on glutathione beads, 16-mer random dsDNA library, 0.1% formaldehyde crosslink after washing; high values mean tight binding
# Settings in all cases: protein: recombinant; tags: N-terminal GST; dsDNA, one strand shown
# [1] = target: T1, ERF (Homo sapiens, UniProt P50548 1-548)
# T1 sequence: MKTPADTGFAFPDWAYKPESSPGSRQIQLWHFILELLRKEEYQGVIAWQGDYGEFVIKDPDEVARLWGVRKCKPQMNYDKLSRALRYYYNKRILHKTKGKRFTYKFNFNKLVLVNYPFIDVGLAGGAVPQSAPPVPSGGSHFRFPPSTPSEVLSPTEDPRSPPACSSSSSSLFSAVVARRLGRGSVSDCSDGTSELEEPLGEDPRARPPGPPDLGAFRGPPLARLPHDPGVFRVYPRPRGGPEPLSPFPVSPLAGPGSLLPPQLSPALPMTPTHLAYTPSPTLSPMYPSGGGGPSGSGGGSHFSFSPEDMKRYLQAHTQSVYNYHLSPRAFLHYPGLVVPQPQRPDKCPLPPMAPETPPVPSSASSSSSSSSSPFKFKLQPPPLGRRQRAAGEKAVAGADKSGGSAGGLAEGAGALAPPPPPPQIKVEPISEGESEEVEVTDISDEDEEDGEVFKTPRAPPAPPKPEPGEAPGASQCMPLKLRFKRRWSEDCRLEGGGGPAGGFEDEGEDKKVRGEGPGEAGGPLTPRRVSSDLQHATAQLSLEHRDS
# How it was run: (§1)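 Human transcription factors were made in yeast as GST fusions, captured on glutathione beads and barcoded with DNA. With a tag-only sample included, the pool was incubated with 200 nmole of a random double-stranded 16-mer DNA library in Tris/NaCl/DTT/glycerol buffer at room temperature for 30 min, then crosslinked with 0.1% formaldehyde after washing, ligated by proximity, amplified and sequenced. For binding signal, each hexamer's read frequency for a factor is divided by its frequency for the tag-only sample.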
# [2] = target: T2, ETV3L (Homo sapiens, UniProt Q6ZN32 1-361)
# T2 sequence: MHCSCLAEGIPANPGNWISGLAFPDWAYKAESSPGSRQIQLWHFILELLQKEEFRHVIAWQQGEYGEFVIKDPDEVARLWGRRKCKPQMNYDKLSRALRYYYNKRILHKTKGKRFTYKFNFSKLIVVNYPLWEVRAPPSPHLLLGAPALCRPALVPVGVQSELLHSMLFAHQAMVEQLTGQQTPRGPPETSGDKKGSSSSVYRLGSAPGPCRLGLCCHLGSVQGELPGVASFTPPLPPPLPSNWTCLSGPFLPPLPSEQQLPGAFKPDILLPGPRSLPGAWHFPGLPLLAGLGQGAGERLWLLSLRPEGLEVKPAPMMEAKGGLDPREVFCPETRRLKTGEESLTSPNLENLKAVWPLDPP
# How it was run: as §1
# [3] = target: T3, ETS2 (Homo sapiens, UniProt P15036 1-469)
# T3 sequence: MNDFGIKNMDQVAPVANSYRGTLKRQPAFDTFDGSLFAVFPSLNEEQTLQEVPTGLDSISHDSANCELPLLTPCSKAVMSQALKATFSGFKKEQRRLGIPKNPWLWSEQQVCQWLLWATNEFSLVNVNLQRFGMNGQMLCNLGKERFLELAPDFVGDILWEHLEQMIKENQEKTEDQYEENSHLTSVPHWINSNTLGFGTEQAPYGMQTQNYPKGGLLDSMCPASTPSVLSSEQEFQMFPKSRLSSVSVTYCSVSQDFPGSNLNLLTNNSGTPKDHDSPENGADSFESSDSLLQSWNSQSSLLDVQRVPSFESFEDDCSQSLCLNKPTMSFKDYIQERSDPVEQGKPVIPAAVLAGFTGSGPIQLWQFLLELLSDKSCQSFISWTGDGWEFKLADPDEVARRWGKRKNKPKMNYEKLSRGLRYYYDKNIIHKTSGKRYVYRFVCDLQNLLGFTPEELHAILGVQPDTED
# How it was run: as §1
# [4] = target: T4, SPDEF (Homo sapiens, UniProt O95238 1-335)
# T4 sequence: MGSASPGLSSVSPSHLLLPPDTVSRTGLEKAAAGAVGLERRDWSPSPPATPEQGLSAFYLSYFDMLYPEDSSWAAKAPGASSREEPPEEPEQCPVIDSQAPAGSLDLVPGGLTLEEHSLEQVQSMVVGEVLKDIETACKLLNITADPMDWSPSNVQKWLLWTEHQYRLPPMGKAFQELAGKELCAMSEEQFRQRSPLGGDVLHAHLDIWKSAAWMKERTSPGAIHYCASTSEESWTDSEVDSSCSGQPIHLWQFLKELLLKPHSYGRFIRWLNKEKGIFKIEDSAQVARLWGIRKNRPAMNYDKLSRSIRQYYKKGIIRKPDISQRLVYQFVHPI
# How it was run: as §1
# [5] = target: T5, ETV7 (Homo sapiens, UniProt Q9Y603 1-341)
# T5 sequence: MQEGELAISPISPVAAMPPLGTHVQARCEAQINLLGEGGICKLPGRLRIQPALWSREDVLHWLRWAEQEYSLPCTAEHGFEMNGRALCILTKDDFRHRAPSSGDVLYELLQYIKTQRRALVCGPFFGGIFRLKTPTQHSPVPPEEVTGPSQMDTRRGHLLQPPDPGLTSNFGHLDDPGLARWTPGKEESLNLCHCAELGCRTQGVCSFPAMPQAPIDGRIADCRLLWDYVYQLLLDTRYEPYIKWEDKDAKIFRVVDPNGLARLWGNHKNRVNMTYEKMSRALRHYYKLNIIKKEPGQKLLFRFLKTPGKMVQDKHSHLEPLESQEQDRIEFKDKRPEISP
# How it was run: as §1
# [6] = target: T6, ELF5 (Homo sapiens, UniProt Q9UKW6-2 1-255)
# T6 sequence: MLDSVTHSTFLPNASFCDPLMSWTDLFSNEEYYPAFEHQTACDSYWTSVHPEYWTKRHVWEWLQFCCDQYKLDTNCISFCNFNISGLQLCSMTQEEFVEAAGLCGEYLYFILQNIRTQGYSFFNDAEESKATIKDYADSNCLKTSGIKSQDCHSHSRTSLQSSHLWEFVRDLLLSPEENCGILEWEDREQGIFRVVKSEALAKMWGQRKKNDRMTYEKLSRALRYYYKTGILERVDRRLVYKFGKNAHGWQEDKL
# How it was run: as §1
# [7] = target: T7, ETV3 (Homo sapiens, UniProt P41162-2 1-143)
# T7 sequence: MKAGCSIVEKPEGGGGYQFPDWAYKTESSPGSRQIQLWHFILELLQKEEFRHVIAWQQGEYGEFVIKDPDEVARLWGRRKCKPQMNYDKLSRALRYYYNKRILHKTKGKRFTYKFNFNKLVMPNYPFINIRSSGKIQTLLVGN
# How it was run: as §1
# [8] = target: ETV6 (Homo sapiens, UniProt P41212 1-452)
# Chain of ETV6 (P41212 whole entry): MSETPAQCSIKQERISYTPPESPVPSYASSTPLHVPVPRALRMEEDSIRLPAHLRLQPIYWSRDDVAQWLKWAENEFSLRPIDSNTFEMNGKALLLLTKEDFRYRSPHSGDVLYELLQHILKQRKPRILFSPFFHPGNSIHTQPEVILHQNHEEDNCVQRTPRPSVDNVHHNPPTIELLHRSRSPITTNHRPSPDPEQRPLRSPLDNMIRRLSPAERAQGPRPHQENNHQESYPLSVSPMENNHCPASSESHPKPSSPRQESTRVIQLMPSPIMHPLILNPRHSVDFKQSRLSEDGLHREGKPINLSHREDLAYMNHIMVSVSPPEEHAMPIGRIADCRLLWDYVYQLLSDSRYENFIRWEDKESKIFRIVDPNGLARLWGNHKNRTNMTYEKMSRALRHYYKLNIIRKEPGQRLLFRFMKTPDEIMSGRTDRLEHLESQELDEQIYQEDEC
# How it was run: as §1
Sequence,binding signal [1],binding signal [2],binding signal [3],binding signal [4],binding signal [5],binding signal [6],binding signal [7],binding signal [8]
TCCCTC,"1.46 fold enrichment (6-mer frequency, TF over GST control)","1.41 fold enrichment (6-mer frequency, TF over GST control)","1.49 fold enrichment (6-mer frequency, TF over GST control)","1.4 fold enrichment (6-mer frequency, TF over GST control)","1.4 fold enrichment (6-mer frequency, TF over GST control)","1.53 fold enrichment (6-mer frequency, TF over GST control)","1.49 fold enrichment (6-mer frequency, TF over GST control)","1.43 fold enrichment (6-mer frequency, TF over GST control)"
ACGATT,"1.4 fold enrichment (6-mer frequency, TF over GST control)","1.28 fold enrichment (6-mer frequency, TF over GST control)","1.26 fold enrichment (6-mer frequency, TF over GST control)","1.27 fold enrichment (6-mer frequency, TF over GST control)","1.28 fold enrichment (6-mer frequency, TF over GST control)","1.24 fold enrichment (6-mer frequency, TF over GST control)","1.32 fold enrichment (6-mer frequency, TF over GST control)","1.31 fold enrichment (6-mer frequency, TF over GST control)"
CTGTTC,"1.52 fold enrichment (6-mer frequency, TF over GST control)","1.31 fold enrichment (6-mer frequency, TF over GST control)","1.44 fold enrichment (6-mer frequency, TF over GST control)","1.29 fold enrichment (6-mer frequency, TF over GST control)","1.42 fold enrichment (6-mer frequency, TF over GST control)","1.52 fold enrichment (6-mer frequency, TF over GST control)","1.51 fold enrichment (6-mer frequency, TF over GST control)","1.44 fold enrichment (6-mer frequency, TF over GST control)"
TAGCTC,"1.04 fold enrichment (6-mer frequency, TF over GST control)","1.14 fold enrichment (6-mer frequency, TF over GST control)","1.21 fold enrichment (6-mer frequency, TF over GST control)","1.24 fold enrichment (6-mer frequency, TF over GST control)","1.24 fold enrichment (6-mer frequency, TF over GST control)","1.1 fold enrichment (6-mer frequency, TF over GST control)","1.17 fold enrichment (6-mer frequency, TF over GST control)","1.14 fold enrichment (6-mer frequency, TF over GST control)"
TAGTAC,"1.13 fold enrichment (6-mer frequency, TF over GST control)","1.1 fold enrichment (6-mer frequency, TF over GST control)","1.17 fold enrichment (6-mer frequency, TF over GST control)","1.14 fold enrichment (6-mer frequency, TF over GST control)","1.17 fold enrichment (6-mer frequency, TF over GST control)","1.17 fold enrichment (6-mer frequency, TF over GST control)","1.27 fold enrichment (6-mer frequency, TF over GST control)","1.22 fold enrichment (6-mer frequency, TF over GST control)"
CCCGTT,"1.13 fold enrichment (6-mer frequency, TF over GST control)","1.19 fold enrichment (6-mer frequency, TF over GST control)","1.1 fold enrichment (6-mer frequency, TF over GST control)","1.2 fold enrichment (6-mer frequency, TF over GST control)","1.19 fold enrichment (6-mer frequency, TF over GST control)","1.27 fold enrichment (6-mer frequency, TF over GST control)","1.17 fold enrichment (6-mer frequency, TF over GST control)","1.16 fold enrichment (6-mer frequency, TF over GST control)"
ATCACC,"1.13 fold enrichment (6-mer frequency, TF over GST control)","1.17 fold enrichment (6-mer frequency, TF over GST control)","1.05 fold enrichment (6-mer frequency, TF over GST control)","1.12 fold enrichment (6-mer frequency, TF over GST control)","1 fold enrichment (6-mer frequency, TF over GST control)","1.01 fold enrichment (6-mer frequency, TF over GST control)","1.12 fold enrichment (6-mer frequency, TF over GST control)","1.06 fold enrichment (6-mer frequency, TF over GST control)"
ATTAAA,"1.3 fold enrichment (6-mer frequency, TF over GST control)","1.24 fold enrichment (6-mer frequency, TF over GST control)","1.12 fold enrichment (6-mer frequency, TF over GST control)","1.14 fold enrichment (6-mer frequency, TF over GST control)","1.1 fold enrichment (6-mer frequency, TF over GST control)","1.12 fold enrichment (6-mer frequency, TF over GST control)","1.12 fold enrichment (6-mer frequency, TF over GST control)","1.18 fold enrichment (6-mer frequency, TF over GST control)"
TGCTCC,"1.42 fold enrichment (6-mer frequency, TF over GST control)","1.45 fold enrichment (6-mer frequency, TF over GST control)","1.45 fold enrichment (6-mer frequency, TF over GST control)","1.74 fold enrichment (6-mer frequency, TF over GST control)","1.63 fold enrichment (6-mer frequency, TF over GST control)","1.37 fold enrichment (6-mer frequency, TF over GST control)","1.37 fold enrichment (6-mer frequency, TF over GST control)","1.34 fold enrichment (6-mer frequency, TF over GST control)"
